Test results reported in PubChem BioAssay (NCI).
Compounds without any hit were thinned out: in the full panel of roughly 83,000, 20% have a hit.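 A percent growth of 40 corresponds to 60% growth inhibition; 0 means no net growth; -100 means all cells died. Active threshold: below 10.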 Activity calls are given as the source filed them.

Columns and labels:
Experiment in all cases: NCI-60 one-dose screen, 48 h (100 = growth as untreated, 0 = no growth, -100 = all killed)
Details in all cases: 10 µM unless noted
[1] = system: NCI-H23 lung
[2] = system: NCI-H226 lung
[3] = system: NCI-H322M lung
[4] = system: HOP-62 NSCLC
[5] = system: NCI-H460 lung
[6] = system: HOP-92 NSCLC
[7] = system: 786-0 renal
[8] = system: COLO 205 colon
[9] = system: DU-145 prostate
[10] = system: K-562 leukemia
[11] = system: MALME-3M melanoma
[12] = system: MDA-MB-231 breast
[13] = system: RXF 393 renal
[14] = system: SF-268 CNS
[15] = system: SF-295 CNS
[16] = system: SF-539 CNS
[17] = system: M14 melanoma
[18] = system: A549/ATCC NSCLC
[19] = system: UACC-257 melanoma

Measured: growth

COc1ccc(-c2ccc(-c3ccc(C(=N)N)s3)s2)cc1
active: [1] -70.3% | [2] -50.9% | [3] -93.4% | [4] -81.6% | [5] -64.2% | [6] -64.2% | [7] -64.4% | [8] -89.2% | [9] -95.5% | [10] -21.5% | [11] -61.4% | [12] -79.9% | [13] -57.5% | [14] -61.3% | [15] -77.6% | [16] -75.5% | [17] -55.1%

N=C(N)c1ccc(-c2ccc(-c3ccco3)o2)cc1F
inactive: [1] 56.2% | [2] 67.4% | [4] 32.2% | [9] 31.3% | [13] 34.1% | [14] 19.8%
active: [3] -10.4% | [5] 0.478% | [6] -20% | [7] 4.8% | [8] -93.4% | [10] 1.49% | [11] -68.2% | [12] 9.14% | [15] -27% | [16] 8.28% | [17] -65.9%

N#Cc1ccc(-c2ccc(-c3cccs3)o2)cc1F
inactive: [1] 76.9% | [2] 81.8% | [3] 83.3% | [4] 35.7% | [5] 88.1% | [6] 50.5% | [7] 67.2% | [8] 86.2% | [9] 88.1% | [10] 83.7% | [11] 86.6% | [12] 82.2% | [13] 77.2% | [14] 70.7% | [15] 75.5% | [16] 78.1% | [17] 87.7%

COC(=O)[C@H](Cc1cn(C)cn1)NC(=O)[C@H](CC(C)C)NC(=O)Nc1cc(C(F)(F)F)cc(C(F)(F)F)c1
active: [1] -84.5% [100 µM] | [2] -54.7% [100 µM] | [3] -97.8% [100 µM] | [4] -100% [100 µM] | [5] -59.8% [100 µM] | [6] -98.2% [100 µM] | [7] -94.9% [100 µM] | [8] -84.4% [100 µM] | [9] -100% [100 µM] | [10] -65.4% [100 µM] | [11] -93.5% [100 µM] | [12] -94% [100 µM] | [13] -89.3% [100 µM] | [14] -92.8% [100 µM] | [15] -96.5% [100 µM] | [17] -95.2% [100 µM]

COc1ccc(/C=N/NC(N)=S)c(OC)n1
inactive: [1] 108% | [2] 85.7% | [3] 104% | [4] 116% | [5] 106% | [6] 113% | [7] 104% | [8] 111% | [9] 113% | [10] 89.5% | [11] 103% | [12] 110% | [13] 94.4% | [14] 109% | [15] 106% | [16] 100% | [17] 104%

C[N+](C)(C)CCCCCCCCCC[N+](C)(C)C
inactive: [1] 88.7% | [2] 95.6% | [3] 118% | [4] 96.2% | [5] 98.2% | [6] 103% | [18] 103% | [7] 109% | [11] 93% | [12] 83.6% | [13] 101% | [14] 98.2% | [15] 113% | [16] 119% | [19] 107% | [17] 97.1%

O=P(O)(O)C(O)(Cc1cccnc1)P(=O)(O)O
inactive: [1] 93.1% | [2] 111% | [3] 107% | [4] 94.3% | [5] 111% | [6] 114% | [18] 98.8% | [7] 108% | [11] 113% | [12] 94.1% | [13] 101% | [14] 104% | [15] 111% | [16] 101% | [19] 99.4% | [17] 99.6%

COC(=O)[C@@H](Cc1c[nH]c2ccccc12)NC(=O)/C=C/c1ccccc1
active: [5] 9.94% | [13] -25.6% | [15] -1.2% | [16] -66.8% | [17] -37.5%
inactive: [1] 39.4% | [2] 60.2% | [3] 33.8% | [4] 19% | [6] 54.6% | [7] 28.8% | [8] 97.3% | [9] 12% | [10] 15.9% | [11] 35.1% | [12] 37.7% | [14] 42.9%

COc1cc2ccc(C(C)=O)cc2cc1OC
inactive: [1] 99.5% | [2] 81.4% | [3] 104% | [4] 81.8% | [5] 100% | [6] 86% | [7] 107% | [8] 97.1% | [9] 111% | [10] 118% | [11] 107% | [12] 109% | [14] 101% | [16] 95.6% | [17] 110%

CCN(C(=O)CCl)C(C)(C)C(SSSC(c1ccc(Cl)cc1)C(C)(C)N(CC)C(=O)CCl)c1ccc(Cl)cc1 (stereo not given)
active: [10] 0.579% | [17] -15.9%
inactive: [1] 93.6% | [2] 104% | [3] 87.7% | [4] 86.6% | [5] 81.1% | [6] 47% | [7] 79.7% | [8] 56.8% | [9] 85.5% | [11] 28.9% | [12] 73.7% | [13] 48.6% | [14] 91.1% | [15] 89.5% | [16] 87.7%

O=C(N/N=C/c1ccc([N+](=O)[O-])o1)c1ccc(O)cc1
active: [11] -34.9% | [16] 8.11% | [17] 4.75%
inactive: [1] 41.5% | [2] 89.7% | [3] 65.6% | [4] 30.3% | [5] 18.8% | [6] 103% | [18] 36.9% | [7] 63.4% | [12] 57.9% | [13] 82.5% | [14] 12.6% | [15] 49.8% | [19] 17.1%

N=C(N)c1ccc(-c2ccc(-c3cccs3)s2)cc1F
active: [1] -62.8% | [2] -65.6% | [3] -92.4% | [4] -96.2% | [5] -57.4% | [6] -62% | [7] -86% | [8] -87.1% | [9] -77.4% | [10] -6.25% | [11] -73.4% | [12] -74.1% | [13] -92.6% | [14] -77.1% | [15] -71.2% | [16] -93.9% | [17] -78.3%

COc1ccc(/C=C/c2nc(NCCCN(C)C)c3ccccc3n2)cc1
inactive: [1] 73.6% | [2] 103% | [3] 82.7% | [4] 83.9% | [5] 33.2% | [18] 91.2% | [7] 78% | [8] 85.9% | [9] 96.5% | [11] 25.9% | [12] 18.7% | [14] 55% | [15] 65.8% | [16] 47.5% | [19] 97.3%
active: [6] 0.889% | [10] -75.3%

COc1ccc(-n2nc(C(=O)Nc3ccc(F)cc3)nc2-c2cc(OC)c(OC)c(OC)c2)cc1
inactive: [1] 92.7% | [2] 79.3% | [3] 78.5% | [4] 87.8% | [5] 98.4% | [6] 91.2% | [7] 83.6% | [8] 102% | [9] 111% | [10] 83.7% | [11] 96.2% | [12] 93.9% | [14] 102% | [16] 88.3% | [17] 110%

COc1ccc(-c2cc(-c3cc4ccccc4oc3=O)n(-c3ccccc3)n2)cc1
active: [7] -31.5%
inactive: [1] 79.3% | [2] 75.7% | [3] 78.1% | [4] 55.4% | [5] 95.3% | [6] 67% | [8] 66.3% | [9] 84% | [10] 81.8% | [11] 69.5% | [12] 60.1% | [14] 71.1% | [15] 94.7% | [16] 33.8% | [17] 89%

O=C(CC(=O)c1ccccc1F)Nc1ccc([N+](=O)[O-])cc1
inactive: [1] 105% | [2] 86.2% | [3] 91.5% | [4] 114% | [5] 104% | [6] 79.6% | [7] 101% | [8] 105% | [9] 119% | [10] 91.9% | [11] 93.6% | [12] 103% | [13] 103% | [14] 105% | [15] 98% | [16] 93.2% | [17] 100%

Cc1cccc2nc3ccccc3c(Nc3ccc(NS(C)(=O)=O)cc3)c12
inactive: [1] 57.8% | [3] 92.8% | [4] 35.2% | [5] 10.1% | [7] 38.2% | [8] 51.1% | [9] 23.1% | [10] 35.1% | [11] 40.4% | [12] 72.9% | [13] 55.4% | [14] 57.9% | [15] 21.6% | [16] 39.6% | [17] 70.7%
active: [2] 5.12% | [6] -3.43%
